# Rows were chosen to be rich in hits. Some 5.2% of all compounds tested hit in one or more screens of this group.
# APOBEC3A inh – APOBEC3A ssDNA deaminase inhibitors, primary screen, selectivity assay for APOBEC3G inhibitor project, biochemical, FAM/TAMRA oligo cleavage fluorescence | inhibition, % at 20 µM | AID 493011, 2011 | recombinant A3A, FAM/TAMRA ssDNA deamination fluorescence | hit rate 0.41% among 330,000 | DNA dC->dU-editing enzyme APOBEC-3A (Homo sapiens), P31941;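 active means at least 40% inhibition at 20 µM here, with at most 30% in a related deaminase screen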;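 further: plate controls were A3A with DMSO for no effect and wells lacking A3A enzyme for full effect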
# Target sequence (P31941 whole entry, looked up): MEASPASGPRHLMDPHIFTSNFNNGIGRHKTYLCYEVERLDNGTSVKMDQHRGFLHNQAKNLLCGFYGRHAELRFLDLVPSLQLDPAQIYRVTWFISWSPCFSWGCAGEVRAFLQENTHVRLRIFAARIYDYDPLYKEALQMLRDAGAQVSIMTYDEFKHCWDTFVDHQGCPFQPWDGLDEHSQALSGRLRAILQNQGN
# ALR H2O2 inh – inhibitors of human ALR sulfhydryl oxidase, primary screen, biochemical, H2O2 detection, HRP-luminol luminescence, single point. inhibition, % (concentration not given with the values). hit rate 3.8% among 290,000. purified ALR, DTT oxidation. FAD-linked sulfhydryl oxidase ALR (Homo sapiens), P55789. AID 485317, 2010;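 active means mean replicate inhibition above about 79%, with every replicate also reaching it, limit read from the data; inconclusive means only one of the two criteria met; inactive means mean below limit and not every replicate reaching it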
# Target sequence (P55789 whole entry, looked up): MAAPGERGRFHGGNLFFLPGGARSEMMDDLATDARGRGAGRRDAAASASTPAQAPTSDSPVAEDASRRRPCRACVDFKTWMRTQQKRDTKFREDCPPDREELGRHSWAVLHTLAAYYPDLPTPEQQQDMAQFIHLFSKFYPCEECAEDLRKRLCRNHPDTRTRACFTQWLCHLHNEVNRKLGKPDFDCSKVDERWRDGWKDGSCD
# PfM18AAP inh – PfM18AAP inhibitors, malaria aminopeptidase, primary screen, biochemical, QFRET, recombinant enzyme. M18 aspartyl aminopeptidase (Plasmodium falciparum 3D7). H-Glu-NHMec fluorogenic cleavage. inhibition, % at 7.35 µM. hit rate 1.2% among 290,000. AID 1822, 2009;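 active means inhibition above the campaign mean inhibition over all tested compounds plus 3 SD, cut at about 28% in these data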;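 further: 0% = plate median of test compound wells and 100% = 2 mM ZnCl2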
# NRP1-CendR mod – modulators of CendR peptide binding to NRP-1, primary screen, biochemical, fluorescence polarization, uHTS; AID 602438, 2012; hit rate 0.85% among 360,000; FAM-RPARPAR peptide binding to NRP-1; Neuropilin-1 (Homo sapiens), O14786; inhibition, % at 25 µM;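 active means inhibition or corrected inhibition above about 18%, plus a signal ratio from 0.5 to 1.5, limit read from the data, passing the limit was not always enough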
# A3G deaminase – APOBEC3G DNA deaminase inhibitors, primary screen, biochemical, fluorescence, single-stranded DNA substrate, uHTS; DNA dC->dU-editing enzyme APOBEC-3G (Homo sapiens), Q9HC16; recombinant A3G, ssDNA deamination FAM/TAMRA fluorescence; inhibition, % at 20 µM; hit rate 0.28% among 330,000;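 active means inhibition of at least 40% at 20 µM, with no more than 30% in the related APOBEC3A deaminase screen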;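 further: plate controls were DMSO wells with A3G for no effect and wells lacking A3G enzyme for full effect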
# Yeast superoxide – reduction of superoxide in aged yeast, primary screen, HTS; S. cerevisiae aged cells, superoxide DHE fluorescence; stronger effect = lower value; hit rate 0.18% among 330,000; superoxide response (% of plate mean), % at 10 µM;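 active means superoxide response under a set limit, about three screen SD below normal, cut at about 65% in these data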;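 further: yeast aged for seven days with compound at 30 °C before DHE staining; 100% = average MFI of all compound-treated wells on the plate with controls excluded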
# * marks the source's active call; other numbers are inactive results; u = inconclusive; x = no result given.
SMILES,APOBEC3A inh,ALR H2O2 inh,PfM18AAP inh,NRP1-CendR mod,A3G deaminase,Yeast superoxide
CCN(C(=O)COC(=O)CCc1ccccc1OC)c1c(N)n(Cc2ccccc2)c(=O)[nH]c1=O,-2,1,x,1,-7,98
CCOC(=O)c1c(CSc2ccccc2)oc2cc(Br)c(O)c(CN(C)C)c12,-6,82*,1,4,-1,97
COc1ccc(C=O)cc1CSc1ccccn1,0,97*,-1,2,-2,107
COc1cccc(C(=O)C2CCCN(Cc3c(C)n(C)n(-c4ccccc4)c3=O)C2)c1 (stereo not drawn),1,4,-17,6,-3,117
COc1ccc(CC(=O)NNC(=O)COc2ccc(Cl)cc2C)cc1S(=O)(=O)N1CCOCC1,-1,-4,x,5,2,65*
CNC(=O)C(C)Sc1ccc(S(=O)(=O)N2CCOCC2)cn1 (stereo not drawn),10,-1,x,22*,-1,100
COC(=O)c1c(-c2ccccc2)[nH]c(-c2nccc3ccccc23)c1C(=O)OC,x,x,x,-2,x,x
CCOC(=O)c1[nH]c2ccccc2c1N=CN(CC)CC,0,99*,-7,1,-2,98
CC(=O)Nc1cccc(N(C)C)c1,-2,12,12,-10,1,107
O=C(c1ccc(C(F)(F)F)cc1)N1CCC(=O)N(C(CO)Cc2ccccc2)CC1 (stereo not drawn),3,-10,x,26*,4,112
c1cc2c(cc1Cn1cnnn1)OCO2,-1,-1,-5,22*,-3,102
COc1ccc(CSc2nc(O)cc(=O)n2CC(C)C)cc1F,-2,99*,0,-2,-6,108
CCOC1=C/C(=C/c2c(N)n3nc(CC(=O)N4CCCCC4)sc3nc2=O)C=CC1=O,-2,99*,4,-142,-8,101
CC(=O)Nc1ccc(N2CCCCC2)c(C(=O)Nc2cccc(C)c2)c1,-2,97*,13,-9,-10,99
COc1cccc(-c2nc(CS(=O)(=O)CC(=O)NCCN3CCOCC3)c(C)o2)c1,0,99*,-5,8,-2,126
CCCC(C)c1nnc(NC(=O)CCS(=O)(=O)Cc2ccccc2)s1 (stereo not drawn),-3,-5,29*,16,12,98
C/C(=N\NC(=O)CC#N)c1cc2ccccc2oc1=O,-5,45,5,2,-7,94
Clc1ccc(-n2nnc(-c3nccs3)n2)cc1Cl,0,92*,5,-5,24,x
CC1(C2CC2)NC(=O)N(CC(=O)Nc2ccc(SC(F)F)cc2)C1=O (stereo not drawn),-3,-5,x,8,-9,124
Cc1cccc(NC(=O)c2nc[nH]c2C(=O)N[C@@H](Cc2ccccc2)C(=O)OCc2ccccc2)c1,0,-1,x,16,-5,113
COc1ccc(OC)c(S(=O)(=O)N(C)CC(=O)N2CCN(c3ccc(F)cc3)CC2)c1,-5,28,-2,5,0,114
Cc1ccc(S(=O)(=O)Nc2c(Cl)c(Cl)c(O)c3ccccc23)cc1,-5,48,18,x,82*,110
O=C(NC(=S)Nc1ccccc1N1CCCC1)c1ccccc1[N+](=O)[O-],x,98*,1,8,x,95
O=C(O)c1ccc(Nc2nc3ccccc3nc2NS(=O)(=O)c2ccc(F)cc2)cc1,-6,98*,-15,-40,1,103
COc1ccc(Nc2ccccc2NC(=O)c2ccccc2Br)cc1,0,82*,16,-20,15,105
SMILES,APOBEC3A inh,ALR H2O2 inh,PfM18AAP inh,NRP1-CendR mod,A3G deaminase,Yeast superoxide
Cc1c(NC(C)c2cc(Cl)ccc2O)c(=O)n(-c2ccccc2)n1C (stereo not drawn),-1,91*,2,6,-1,123
CCN(CC(=O)Nc1ccc(OC)cc1)CC(=O)Nc1ccc(Cl)cc1F,-6,-6,-1,10,-4,153
Cc1cccc(OCC(=O)N(Cc2ccc(N(C)C)cc2)C2CCS(=O)(=O)C2)c1 (stereo not drawn),-9,x,10,-12,-2,95
COc1cccc(/C=N/NC(=O)c2ccc3nc[nH]c3c2)c1O,-1,38,12,-5,-4,92
CCCCN(C)CCCNC(=O)CS(=O)Cc1nc(-c2ccc(OC)c(OC)c2)oc1C (stereo not drawn),2,100*,-12,-2,4,91
COc1ccc2oc(C(=O)Nc3nnc(C)s3)c(C)c2c1,2,2,x,-10,-3,103
CCN1CCN(C(=O)CS(=O)(=O)Cc2nc(-c3cccc(OC)c3)oc2C)CC1,1,99*,5,10,4,93
COc1ccc2c(c1OC)C(=O)OC2Nc1nc(-c2cc3ccccc3oc2=O)cs1 (stereo not drawn),-3,x,9,-32,-6,83
Cc1cccc(C(C)C)c1NC(=O)COC(=O)c1cccc(S(=O)(=O)N2CCc3ccccc3C2)c1,4,-9,3,-10,-3,109
COc1ccccc1Cc1c(-c2cccc(Cl)c2)nc2c(C)cc(Br)cn12,x,x,x,-6,x,x
COc1ccc(CC(=O)OCC(=O)Nc2cccc(Cl)c2)cc1,0,x,-2,15,-2,101
CC(=O)Nc1ccc(/C=N/N2C(=O)NC(C)(c3ccc(OC(F)F)cc3)C2=O)cc1 (stereo not drawn),2,x,-16,4,-4,100
NNC(=O)c1ccc([N+](=O)[O-])c(CS(=O)(=O)c2ccc(Cl)cc2)c1,-3,-6,-16,11,-5,104
CC(C(=O)OCC(=O)c1ccccc1)N1C(=O)C2C3CCC(C3)C2C1=O (stereo not drawn),-3,x,0,6,-8,95
OCCN=Cc1c(O)[nH]c2ccccc12,0,99*,10,18,0,98
O=C(CN1CCCC1)Nc1ccc(Cl)cc1C(F)(F)F,4,-2,3,11,-4,89
O=C1CC(N2CCN(c3ccccc3)CC2)C(=O)N1CCc1ccccc1 (stereo not drawn),-4,95*,-2,-7,-6,111
COc1ccc(NC2CCCN(C(=O)C3(C)CCCCC3)C2)cc1 (stereo not drawn),-3,97*,19,8,-5,100
Cc1cccc(C)c1NC(=O)C1c2ccccc2OCC(=O)N1C1CC1 (stereo not drawn),x,x,x,0,x,x
C/C(=N\NC(=O)C1CCCC1)c1ccc(C(C)C)cc1,-1,-6,-2,27*,-7,107
CCOC(=O)c1c(NC(=O)C(=O)N/N=C(\C)c2ccc(OC)cc2)sc2c1CCCCC2,-1,-4,-2,-12,-5,113
CC1Cc2nc(SCC(=O)OCc3ccccc3)n(C)c(=O)c2S1 (stereo not drawn),-1,99*,5,3,2,86
Cc1cc(C(=O)O)ccc1N=Cc1c(O)ccc2ccccc12,-2,-18,1,-200,17,106
c1ccc2sc(NCC3CCCO3)nc2c1 (stereo not drawn),4,-7,-5,-2,0,67

# Source: PubChem BioAssay (several laboratories)
